# Results with a measured potency or affinity are listed apart. Inconclusive results are not listed. Calls of active or inactive are those of the source. How the calls were made is not given here.
# Assay: cytotoxicity in NIH-3T3 fibroblasts, dose response, cytotoxicity control for antifungal drug resistance project, cell-based, Alamar Blue, fluconazole, dry powder (AID 488809)
# Conditions: NIH-3T3 fibroblasts + fluconazole, Alamar Blue viability, 48 h; series mostly up to 26 µM; activity change, negative = toxicity: at the top concentration
row,Structure (SMILES),"activity change, negative = toxicity"
1,O=C(O)c1c2ccccc2nn1Cc1ccc(Cl)cc1,-10.5% (inactive)
2,Cc1nn(S(C)(=O)=O)c2ccccc12,-23.7% (inactive)
3,CCCCNC(=O)N1CCN(c2ccnc3cc(Cl)ccc23)CC1,-26.3% (inactive)
4,O=c1c2[nH]c3ccccc3c2nc2n1CCS2,-20.2% (inactive)
5,COc1ccc2c(c1)c1nc3n(c(=O)c1n2CC(=O)N1CCC(C)CC1)CCS3,15.5% [at 2.6 µM] (inactive)
6,O=C(Cn1c2ccccc2c2nc3n(c(=O)c21)CCS3)NCCc1ccc(Cl)cc1,-24.4% (inactive)
7,O=C(Cn1c2ccccc2c2nc3n(c(=O)c21)CCS3)N1CCCC1,-31.6% (inactive)
8,COC(=O)Cn1nc(C)c2ccccc21,-27.1% (inactive)
9,COc1ccc(OC)c2c(C)cc(N3CCN(C(=O)c4ccc(Cl)cc4)CC3)nc12,-28.7% (inactive)
10,O=C(c1ccc(Cl)cc1)N1CCN(c2ccccn2)CC1,-27.1% (inactive)
11,O=C(Cn1c2ccccc2c2nc3n(c(=O)c21)CCCS3)c1ccc(F)cc1,-25.7% (inactive)
12,O=C(c1ccc(Cl)cc1)N1CCN(c2ccc(Cl)cc2)CC1,-4.29% (inactive)
13,COC(=O)Cn1nc(-c2ccccc2)c2ccccc21,-21.6% (inactive)
14,COC(=O)Cn1nc(-c2ccccc2)c2cc(Cl)ccc21,-27.8% (inactive)
15,O=C(Cn1nc(C(=O)N2CCCCC2)c2ccccc21)N1CCOCC1,-21.6% (inactive)
16,COC(=O)Cn1nc(-c2ccc(Cl)cc2)c2ccccc21,-3.6% (inactive)
17,O=C(O)c1nn(Cc2ccc(Cl)cc2)c2ccccc12,-16% (inactive)
18,O=C(Cn1nc(-c2ccccc2)c2cc(Cl)ccc21)N1CCOCC1,-33% (inactive)
19,CCOC(=O)c1c2ccccc2nn1Cc1ccc(Cl)cc1,-15.4% (inactive)
20,O=C(c1ccccc1)N1CCN(c2ccnc3cc(Cl)ccc23)CC1,-29.5% (inactive)

# Source: PubChem BioAssay AID488809 (Broad Institute, 2010)
